From publication PMC11062922 (Nature Chemical Biology, 2023)
Like-named read-outs stand apart in the source and are kept apart here.

What was measured:
Design in all cases: species or system human, MV4-11 + K-562 + COLO205 + SK-N-BE2 + OVCAR-8
ACVR1B = conditions: read-out: apparent Kd, n = 1
ADCK3 = conditions: read-out: apparent Kd, n = 1
NQO2 = conditions: read-out: apparent Kd; compound concentrations:100 nM and 1000 nM (sheet 'Samples'); n = 1
TGFBR1 = conditions: read-out: apparent Kd, n = 1
CDK7 = conditions: read-out: apparent Kd; compound concentrations:100 nM and 1000 nM (sheet 'Samples'); n = 1
CSNK1D = conditions: read-out: apparent Kd; compound concentrations:100 nM and 1000 nM (sheet 'Samples'); n = 1
GAK = conditions: read-out: apparent Kd, n = 1
PRKD2 = conditions: read-out: apparent Kd; compound concentrations:100 nM and 1000 nM (sheet 'Samples'); n = 1
PRKD3 = conditions: read-out: apparent Kd; compound concentrations:100 nM and 1000 nM (sheet 'Samples'); n = 1
TGFBR2 = conditions: read-out: apparent Kd; compound concentrations:100 nM and 1000 nM (sheet 'Samples'); n = 1
TNIK = conditions: read-out: apparent Kd; compound concentrations:100 nM and 1000 nM (sheet 'Samples'); n = 1
TNK1 = conditions: read-out: apparent Kd; compound concentrations:100 nM and 1000 nM (sheet 'Samples'); n = 1
ACVR2B = conditions: read-out: apparent Kd, compound concentrations: 100 nM and 1000 nM (sheet 'Samples'), n = 1
BCR = conditions: read-out: apparent Kd; compound concentrations: 100 nM and 1000 nM (sheet 'Samples'), CATDS: 9.2768545935790703E-2; n = 1
CSNK1G1 = conditions: read-out: apparent Kd; compound concentrations: 100 nM and 1000 nM (sheet 'Samples'), CATDS: 3.1181891791675201E-2; n = 1
DCTPP1 = conditions: read-out: apparent Kd; compound concentrations: 100 nM and 1000 nM (sheet 'Samples'), CATDS: 3.3773682420650999E-2; n = 1
DDR1 = conditions: read-out: apparent Kd; compound concentrations: 100 nM and 1000 nM (sheet 'Samples'), CATDS: 4.4560789756538197E-2; n = 1
FLT4 = conditions: read-out: apparent Kd; compound concentrations: 100 nM and 1000 nM (sheet 'Samples'), CATDS: 0.117719858007404; n = 1
MAPK14 = conditions: read-out: apparent Kd; compound concentrations: 100 nM and 1000 nM (sheet 'Samples'), CATDS: 3.4656065329692502E-2; n = 1
MAPKAPK2 = conditions: read-out: apparent Kd; compound concentrations: 100 nM and 1000 nM (sheet 'Samples'), CATDS: 3.6359622105698597E-2; n = 1
PDGFRB = conditions: read-out: apparent Kd; compound concentrations: 100 nM and 1000 nM (sheet 'Samples'), CATDS: 3.2777041424413303E-2; n = 1
PIK3CD = conditions: read-out: apparent Kd; compound concentrations: 100 nM and 1000 nM (sheet 'Samples'), CATDS: 7.8466162037350698E-2; n = 1
PIM2 = conditions: read-out: apparent Kd; compound concentrations: 100 nM and 1000 nM (sheet 'Samples'), CATDS: 3.2827495568097498E-2; n = 1
PRKAG1 = conditions: read-out: apparent Kd; compound concentrations: 100 nM and 1000 nM (sheet 'Samples'), CATDS: 0.117727250561146; n = 1
RET = conditions: read-out: apparent Kd; compound concentrations: 100 nM and 1000 nM (sheet 'Samples'), CATDS: 0.121628255608471; n = 1
RIPK2 = conditions: read-out: apparent Kd, compound concentrations: 100 nM and 1000 nM (sheet 'Samples'), n = 1
RIPK3 = conditions: read-out: apparent Kd; compound concentrations: 100 nM and 1000 nM (sheet 'Samples'), CATDS: 3.5551158882109302E-2; n = 1
SLK = conditions: read-out: apparent Kd; compound concentrations: 100 nM and 1000 nM (sheet 'Samples'), CATDS: 3.3864807637991101E-2; n = 1
STK10 = conditions: read-out: apparent Kd; compound concentrations: 100 nM and 1000 nM (sheet 'Samples'), CATDS: 3.2932221087981599E-2; n = 1
ACVR1 = conditions: read-out: apparent Kd; compound concentrations: 100 nM and 1000 nM (sheet 'Samples'), CATDS: 0.77187058261615105; n = 1
ADRBK1 = conditions: read-out: apparent Kd; compound concentrations: 100 nM and 1000 nM (sheet 'Samples'), CATDS: 7.2370560484510002E-2; n = 1
BMPR1A = conditions: read-out: apparent Kd; compound concentrations: 100 nM and 1000 nM (sheet 'Samples'), CATDS: 0.17247820312197201; n = 1
BMPR1B = conditions: read-out: apparent Kd; compound concentrations: 100 nM and 1000 nM (sheet 'Samples'), CATDS: 0.14495542747652801; n = 1
ZAK = conditions: read-out: apparent Kd; compound concentrations: 100 nM and 1000 nM (sheet 'Samples'), CATDS: 6.5320579429353404E-2; n = 1
CSNK2A1;CSNK2A3 = conditions: read-out: apparent Kd; compound concentrations:100 nM and 1000 nM (sheet 'Samples'); n = 1
CSNK2A2 = conditions: read-out: apparent Kd; compound concentrations:100 nM and 1000 nM (sheet 'Samples'); n = 1
[1] = compound concentrations:100 nM and 1000 nM (sheet 'Samples')

Q: How did the potency estimated from few doses (ACVR1B; [1]) turn out when N#Cc1ccc(-c2cc(-c3c[nH]nc3-c3ccccn3)ccn2)cc1 [GW693028X] was run?
A: Its potency estimated from few doses is 0.872 µM.

Q: What about the potency estimated from few doses (ADCK3; [1]) of the same compound?
A: The potency estimated from few doses was 0.671 µM.

Q: What about the potency estimated from few doses (NQO2) of the same compound?
A: Its potency estimated from few doses is 0.773 µM.

Q: And the potency estimated from few doses (TGFBR1; [1])?
A: Its potency estimated from few doses is 0.263 µM.

Q: c1ccc(-c2n[nH]cc2-c2ccnc(-c3ccc(CNC4CCOCC4)cc3)c2)nc1 [GW709213X] was tested. Which potency estimated from few doses (ACVR1B; [1]) did it give?
A: The potency estimated from few doses was 0.0391 µM.

Q: And the potency estimated from few doses (CDK7)?
A: Its potency estimated from few doses is 1.09 µM.

Q: What about the potency estimated from few doses (CSNK1D) of the same compound?
A: The potency estimated from few doses was 1.5 µM.

Q: What about the potency estimated from few doses (GAK; [1]) of the same compound?
A: Its potency estimated from few doses is 1.15 µM.

Q: What about the potency estimated from few doses (NQO2) of the same compound?
A: Its potency estimated from few doses is 0.925 µM.

Q: And the potency estimated from few doses (PRKD2)?
A: The potency estimated from few doses was 0.195 µM.

Q: And the potency estimated from few doses (PRKD3)?
A: Its potency estimated from few doses is 0.193 µM.

Q: And the potency estimated from few doses (TGFBR1; [1])?
A: Its potency estimated from few doses is 0.0126 µM.

Q: And the potency estimated from few doses (TGFBR2)?
A: The potency estimated from few doses was 1.33 µM.

Q: And the potency estimated from few doses (TNIK)?
A: The potency estimated from few doses was 2.41 µM.

Q: What about the potency estimated from few doses (TNK1) of the same compound?
A: Its potency estimated from few doses is 0.445 µM.

Q: How did the potency estimated from few doses (ACVR1B; compound concentrations: 100 nM and 1000 nM (sheet 'Samples'), CATDS: 4.6786491220556801E-2) turn out when Cl.c1ccc(-c2ccc3c(Nc4ccc5[nH]ccc5c4)ccnc3c2)nc1 [GW440138A] was run?
A: Its potency estimated from few doses is 0.481 µM.

Q: What about the potency estimated from few doses (ACVR2B; CATDS: 8.2353092384730597E-2) of the same compound?
A: Its potency estimated from few doses is 0.119 µM.

Q: What about the potency estimated from few doses (ADCK3; compound concentrations: 100 nM and 1000 nM (sheet 'Samples'), CATDS: 4.7719442951788302E-2) of the same compound?
A: The potency estimated from few doses was 0.453 µM.

Q: What about the potency estimated from few doses (BCR) of the same compound?
A: The potency estimated from few doses was 0.0942 µM.

Q: What about the potency estimated from few doses (CSNK1G1) of the same compound?
A: The potency estimated from few doses was 2.21 µM.

Q: What about the potency estimated from few doses (DCTPP1) of the same compound?
A: Its potency estimated from few doses is 1.52 µM.

Q: What about the potency estimated from few doses (DDR1) of the same compound?
A: The potency estimated from few doses was 0.558 µM.

Q: And the potency estimated from few doses (FLT4)?
A: The potency estimated from few doses was 0.0621 µM.

Q: And the potency estimated from few doses (GAK; compound concentrations: 100 nM and 1000 nM (sheet 'Samples'), CATDS: 0.134261211287381)?
A: The potency estimated from few doses was 0.0504 µM.

Q: And the potency estimated from few doses (MAPK14)?
A: Its potency estimated from few doses is 1.36 µM.

Q: And the potency estimated from few doses (MAPKAPK2)?
A: Its potency estimated from few doses is 1.13 µM.

Q: What about the potency estimated from few doses (PDGFRB) of the same compound?
A: Its potency estimated from few doses is 1.74 µM.

Q: And the potency estimated from few doses (PIK3CD)?
A: Its potency estimated from few doses is 0.131 µM.

Q: And the potency estimated from few doses (PIM2)?
A: Its potency estimated from few doses is 1.73 µM.

Q: What about the potency estimated from few doses (PRKAG1) of the same compound?
A: Its potency estimated from few doses is 0.0621 µM.

Q: And the potency estimated from few doses (RET)?
A: The potency estimated from few doses was 0.0589 µM.

Q: What about the potency estimated from few doses (RIPK2; CATDS: 9.1819090008616905E-2) of the same compound?
A: The potency estimated from few doses was 0.096 µM.

Q: What about the potency estimated from few doses (RIPK3) of the same compound?
A: Its potency estimated from few doses is 1.23 µM.

Q: And the potency estimated from few doses (SLK)?
A: The potency estimated from few doses was 1.5 µM.

Q: And the potency estimated from few doses (STK10)?
A: The potency estimated from few doses was 1.7 µM.

Q: What about the potency estimated from few doses (TGFBR1; compound concentrations: 100 nM and 1000 nM (sheet 'Samples'), CATDS: 3.3353996137348303E-2) of the same compound?
A: The potency estimated from few doses was 1.61 µM.

Q: Which potency estimated from few doses (ACVR1B; compound concentrations: 100 nM and 1000 nM (sheet 'Samples'), CATDS: 0.127263158539664) does the source give for COc1cc(-c2cncc(-c3cnn(C4CCNCC4)c3)c2)cc(OC)c1OC [K05908] here?
A: The potency estimated from few doses was 0.0931 µM.

Q: What about the potency estimated from few doses (ACVR1) of the same compound?
A: The potency estimated from few doses was 0.00197 µM.

Q: And the potency estimated from few doses (ACVR2B; CATDS: 7.0258773018851195E-2)?
A: The potency estimated from few doses was 1.36 µM.

Q: And the potency estimated from few doses (ADRBK1)?
A: Its potency estimated from few doses is 1.11 µM.

Q: And the potency estimated from few doses (BMPR1A)?
A: Its potency estimated from few doses is 0.0423 µM.

Q: What about the potency estimated from few doses (BMPR1B) of the same compound?
A: Its potency estimated from few doses is 0.065 µM.

Q: And the potency estimated from few doses (RIPK2; CATDS: 0.16221198549174301)?
A: The potency estimated from few doses was 0.049 µM.

Q: And the potency estimated from few doses (TGFBR1; compound concentrations: 100 nM and 1000 nM (sheet 'Samples'), CATDS: 0.103891234408396)?
A: The potency estimated from few doses was 0.181 µM.

Q: What about the potency estimated from few doses (ZAK) of the same compound?
A: The potency estimated from few doses was 2.41 µM.

Q: Cc1cccc(-c2nc(Nc3ccc4[nH]ncc4c3)c3ccccc3n2)n1 [GW857175X] was tested. Which potency estimated from few doses (ACVR1B; [1]) did it give?
A: The potency estimated from few doses was 0.089 µM.

Q: What about the potency estimated from few doses (CSNK2A1;CSNK2A3) of the same compound?
A: The potency estimated from few doses was 0.00412 µM.

Q: What about the potency estimated from few doses (CSNK2A2) of the same compound?
A: The potency estimated from few doses was 0.0033 µM.

Q: What about the potency estimated from few doses (PRKD2) of the same compound?
A: Its potency estimated from few doses is 0.00889 µM.

Q: What about the potency estimated from few doses (PRKD3) of the same compound?
A: The potency estimated from few doses was 0.0355 µM.
